Each structure is given as a SMILES string. For part of these data: Results with a measured potency or affinity are listed apart. The source made the active and inactive calls.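 How the source made its calls, unless noted: active means primary screen active and over 50% activation in each of two duplicate runs; inactive means the rest.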

Data on 15 molecules can be found in PubChem BioAssay.

Assay [1] deals with TRPC4 beta (transient receptor potential cation channel C4), mouse. Put plainly: TRPC4 cation channel opening, retest – cell-based, Fluo4 calcium, HEK293 TRPC4beta/mu-opioid, duplicates, 10 µM, confirmation (AID 2426;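 active means fluorescence ratio normalized to control raised more than 50% in primary screen plus both repeat runs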;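 on activation: percent rise of integrated ratio over buffer wells lacking compound which define 0%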). The settings on record: Fluo4 calcium fluorescence, at 10 µM; stronger effect = higher value.
Assay [2] deals with transient receptor potential cation channel C4 beta (TRPC4), mouse. Put plainly: TRPC4 cation channel opening, second retest – cell-based, second round, Fluo4, HEK293 TRPC4beta/mu-opioid, 1 µM, confirmation (AID 2461).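 On activation: 0% = wells without test compound as baseline of integrated fluorescence ratio.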 The settings on record: Fluo4 calcium fluorescence, at 1 µM; stronger effect = higher value.
The subject of assay [3] is TRPC4 (transient receptor potential cation channel C4 beta), mouse. Put plainly: potentiation of DAMGO EC20 TRPC4 response – cell-based, second round, Fluo-4, HEK293 TRPC4beta/mu-opioid, 1 µM, confirmation (AID 2554;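 active means primary screen hit whose fluorescence ratio, in both repeats, exceeds the weak agonist control mean by 3 SD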). The settings on record: DAMGO EC20, Fluo-4 calcium flux, at 1 µM; stronger effect = higher value. Background: Calcium flux is commonly read through the fluorescence of an indicator in the cells.

Assay [4] relates to TRPC4 beta (transient receptor potential cation channel C4), mouse. Put plainly: potentiation of DAMGO EC20 TRPC4 response – cell-based, Fluo-4, HEK293 TRPC4beta/mu-opioid, confirmation (AID 2555;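 active means primary screen hit whose calcium fluorescence ratio, in both repeats, exceeds the weak agonist control mean by 3 SD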). To be noted: DAMGO EC20, Fluo-4 calcium flux, at 10 µM; stronger effect = higher value.
For assay [5], the target named is Short transient receptor potential channel 4 (Mus musculus) (UniProt Q9QUQ5). Nature of the assay: blockers of DAMGO-evoked TRPC4 calcium flux – cell-based, Fluo4, HEK293 TRPC4beta/mu-opioid, confirmation (AID 2636;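 active means calcium signal cut by more than 3 SD below the full-agonist control yet still positive, in both repeats and the earlier primary screen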). The settings on record: at 10 µM; stronger effect = higher value.
Chain of Short transient receptor potential channel 4 (Mus musculus) (Q9QUQ5 whole entry, looked up): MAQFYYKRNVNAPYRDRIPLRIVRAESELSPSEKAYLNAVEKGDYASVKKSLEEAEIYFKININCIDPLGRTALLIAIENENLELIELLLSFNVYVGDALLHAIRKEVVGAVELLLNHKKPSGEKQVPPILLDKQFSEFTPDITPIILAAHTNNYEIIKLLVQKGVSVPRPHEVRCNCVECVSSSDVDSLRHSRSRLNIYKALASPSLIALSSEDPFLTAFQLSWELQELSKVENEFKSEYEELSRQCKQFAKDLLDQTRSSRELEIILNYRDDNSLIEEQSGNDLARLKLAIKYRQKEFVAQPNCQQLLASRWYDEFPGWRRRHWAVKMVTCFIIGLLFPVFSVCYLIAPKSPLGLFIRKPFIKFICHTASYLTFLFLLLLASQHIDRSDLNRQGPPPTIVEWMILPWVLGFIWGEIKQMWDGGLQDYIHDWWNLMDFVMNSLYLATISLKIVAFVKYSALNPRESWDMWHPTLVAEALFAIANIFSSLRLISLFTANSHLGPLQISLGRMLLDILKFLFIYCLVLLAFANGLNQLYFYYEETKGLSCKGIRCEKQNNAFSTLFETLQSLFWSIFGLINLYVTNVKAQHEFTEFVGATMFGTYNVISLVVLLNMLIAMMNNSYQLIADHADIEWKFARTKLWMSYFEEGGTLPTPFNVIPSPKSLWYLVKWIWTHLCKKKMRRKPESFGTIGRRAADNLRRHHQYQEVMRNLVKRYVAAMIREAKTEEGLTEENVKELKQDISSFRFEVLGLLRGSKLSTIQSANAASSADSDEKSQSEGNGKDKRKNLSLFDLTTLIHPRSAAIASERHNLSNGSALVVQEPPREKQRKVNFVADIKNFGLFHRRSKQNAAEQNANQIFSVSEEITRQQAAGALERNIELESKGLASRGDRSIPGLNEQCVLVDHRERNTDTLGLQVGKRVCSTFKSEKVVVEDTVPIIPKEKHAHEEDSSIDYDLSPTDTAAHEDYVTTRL
The target is the same in assay [6]. Nature of the assay: blockers of DAMGO-evoked TRPC4 calcium flux – cell-based, second round, Fluo4, HEK293 TRPC4beta/mu-opioid, 1 µM, confirmation (AID 2637;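 active means calcium signal ratio cut to more than 3 SD under the fully stimulated control mean yet still positive, in both repeats and the primary screen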). To be noted: at 1 µM; stronger effect = higher value.
Assay [7] has the same target. Nature of the assay: potentiation of DAMGO-evoked TRPC4 calcium signal – cell-based, HEK293 TRPC4/mu-opioid, Fluo-4 calcium, EC20 DAMGO, dose response (AID 434941;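 active means earlier screen potentiator hit that boosts the TRPC4 ion channel at some dose, with a dose response; inactive means no potentiation, no dose response, or not a prior hit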;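 further: calcium entry triggered by an EC20 dose of DAMGO at the co-expressed mu-opioid receptor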).
For assay [8] the target is unchanged. Nature of the assay: block of DAMGO-driven TRPC4 calcium entry – cell-based, HEK293 TRPC4/mu-opioid, Fluo-4 calcium, dose response (AID 434942;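 active means primary screen inhibitor hit that blocks the TRPC4 channel at some tested dose, yielding a dose curve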).
The target of assay [9] is Short transient receptor potential channel 6 (Mus musculus) (UniProt Q61143). Put plainly: TRPC6 blockade by TRPC4 inhibitor hits – cell-based, HEK293, membrane potential dye, duplicate, selectivity assay for TRPC4 inhibitor project, confirmation (AID 434948;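 active means active in primary screen and both duplicates, each dropping signal beyond three positive-control SD with fluorescence still positive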). The settings on record: HEK293 TRPC6, membrane potential dye fluorescence, at 10 µM, stimulated with maximal-effect acetylcholine; stronger effect = higher value.
Chain of Short transient receptor potential channel 6 (Mus musculus) (Q61143 whole entry, looked up): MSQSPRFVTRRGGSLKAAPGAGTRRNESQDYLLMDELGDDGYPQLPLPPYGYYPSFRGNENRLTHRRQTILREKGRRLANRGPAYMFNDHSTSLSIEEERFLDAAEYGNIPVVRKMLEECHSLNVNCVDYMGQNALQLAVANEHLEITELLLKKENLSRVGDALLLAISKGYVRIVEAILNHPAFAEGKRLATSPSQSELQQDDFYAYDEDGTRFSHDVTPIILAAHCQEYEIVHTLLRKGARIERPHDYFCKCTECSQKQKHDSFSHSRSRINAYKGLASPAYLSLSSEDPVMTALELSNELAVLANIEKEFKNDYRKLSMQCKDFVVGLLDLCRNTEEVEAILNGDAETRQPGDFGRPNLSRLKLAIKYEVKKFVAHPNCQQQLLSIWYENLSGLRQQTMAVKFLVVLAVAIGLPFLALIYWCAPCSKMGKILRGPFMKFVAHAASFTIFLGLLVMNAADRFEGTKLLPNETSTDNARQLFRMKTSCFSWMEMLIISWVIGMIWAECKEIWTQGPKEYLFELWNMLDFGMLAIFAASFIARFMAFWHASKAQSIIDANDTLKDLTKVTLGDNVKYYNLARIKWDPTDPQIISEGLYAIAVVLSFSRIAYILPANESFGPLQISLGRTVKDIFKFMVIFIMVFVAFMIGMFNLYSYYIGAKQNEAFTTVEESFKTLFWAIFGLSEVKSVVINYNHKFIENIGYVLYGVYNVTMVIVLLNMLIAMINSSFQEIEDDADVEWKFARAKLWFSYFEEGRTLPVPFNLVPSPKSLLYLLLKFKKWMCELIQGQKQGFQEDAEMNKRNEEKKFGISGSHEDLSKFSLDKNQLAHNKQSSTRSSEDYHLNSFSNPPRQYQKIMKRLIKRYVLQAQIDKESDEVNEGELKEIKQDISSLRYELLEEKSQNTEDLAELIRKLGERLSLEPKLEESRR

For assay [10] the target is unchanged. Nature of the assay: TRPC6 opening by TRPC4 activator hits – cell-based, HEK293, membrane potential dye, duplicate, selectivity assay for TRPC4 activator project, confirmation (AID 434950;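 active means membrane potential signal rise above negative control mean plus 3 SD in both duplicates, also active in the earlier TRPC4 screen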;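 on activation: 0% = buffer only wells and 100% = acetylcholine maximal-effect wells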). To be noted: HEK293 TRPC6, membrane potential fluorescence, at 10 µM; activation: stronger effect = higher value; outcome: activation.
Assay [11] shares this target. Put plainly: positive modulators of mouse TRPC6 channel – HEK293 cells, membrane potential dye, duplicate, selectivity assay for TRPC4 potentiator project, confirmation (AID 434952;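 active means compound raising the membrane signal above positive-control mean plus 3 SD in both repeats, and a primary screen hit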). The settings on record: HEK293 TRPC6, membrane potential dye fluorescence, at 10 µM, maximal acetylcholine added after compound; stronger effect = higher value.
In assay [12] the target is Short transient receptor potential channel 4 (Mus musculus) (UniProt Q9QUQ5). Nature of the assay: calcium flux activators in TRPC4/5HT1a cells, counter-screen for TRPC4 activator project, cell-based, second counter screen, HEK293 TRPC4/5HT1a, Fluo-4 (AID 434977;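 active means calcium signal rise above buffer-control mean plus 5 SD in both duplicates, and also a hit in the primary screen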;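 on activation: plate controls were assay buffer for no effect and maximal serotonin response for full effect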). The settings on record: Fluo-4 calcium flux, at 10 µM; stronger effect = higher value.
A short description of assay [13]: serotonin-gated TRPC4 signal block – cell-based, second counter screen, HEK293 TRPC4/5HT1a, Fluo-4, counter-screen for TRPC4 inhibitor project, confirmation (AID 434978;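 active means primary screen active whose calcium signal fell more than 3 SD beyond the full-serotonin control mean in both duplicate plates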;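 further: serotonin given first at submaximal then at maximal dose after compound preincubation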). To be noted: Fluo-4 calcium flux, at 10 µM, serotonin added to trigger calcium flux; stronger effect = higher value. For orientation: The purpose of a counterscreen is to sort out artefacts and off-target activity.

In assay [14] the test system is TRPC4 (mouse), co-expressed with 5HT1a in HEK293. Put plainly: enhancement of serotonin-evoked TRPC4 response – cell-based, second counter screen, HEK293 TRPC4/5HT1a, Fluo-4, counter-screen for TRPC4 potentiator project, confirmation (AID 434979;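 active means signal rise over 3 SD above mean of control wells given weak agonist, in both repeats and first screen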). The settings on record: Fluo-4 calcium flux, at 10 µM, serotonin added at its EC20 dose; stronger effect = higher value.
The nature of assay [15]: nonspecific calcium rise without TRPC4 – cell-based, HEK293 mu-opioid receptor line, counter-screen for TRPC4 activator project, confirmation (AID 449723;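 active means hit in primary screen, with calcium signal over 5 SD above buffer well mean in both duplicates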;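 further: counter screen cells carry the mu-opioid receptor alone and lack TRPC4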). The settings on record: HEK293 mu-opioid cells, Fluo-4 calcium fluorescence, at 10 µM; stronger effect = higher value.
Assay [16] in a line: nonspecific potentiation of DAMGO calcium response – cell-based, HEK293 mu-opioid receptor line, counter-screen for TRPC4 allosteric potentiator project, confirmation (AID 449724;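 active means calcium signal rise more than 3 SD above the low-dose agonist control mean, in both duplicate plates and the primary screen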;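 further: HEK293 cells carrying mu-opioid receptor only with no TRPC4 channel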). The settings on record: HEK293 mu-opioid receptor cells, Fluo-4 calcium flux, at 10 µM, compound added before EC20 DAMGO stimulus; stronger effect = higher value.

For `OCCNCCSc1ccc(Cl)cc1`, the values for the activation in assay [1], in assay [10] and in [12] were 82% (active), 39.5% (active) and 22.3% (active), respectively. For the same molecule, the result in assay [2], in assay [3], in [4], in assay [5], in [6] and in assay [7] was inactive. Moreover, the outcome in assay [8], in assay [9], in assay [11], in [13], in assay [14] and in assay [15] was inactive. Further, the result in assay [16] was inactive.

As to `COc1ccc(C(CNC(=O)c2cccc(NS(=O)(=O)c3ccc(C)c(F)c3)c2)N(C)C)cc1` (stereo not given), the activation was 135% (active) in [1] and 28.5% (active) in assay [10]. Besides, the result in assay [2], in assay [3], in assay [4], in [5], in assay [6] and in assay [7] was inactive. Further, the result in assay [8], in assay [9], in assay [11], in assay [12], in assay [13] and in assay [14] was inactive. Besides, the outcome in assay [15] and in assay [16] was inactive.

For `c1ccc(Nc2nc(Nc3ccccc3)nc(N3CCNCC3)n2)cc1`, the results for the activation in [1], in assay [10] and in assay [12] were 159% (active), 35.5% (active) and 56.1% (active), respectively. Also, the outcome in assay [2], in assay [3], in assay [4], in [5], in assay [6] and in [7] was inactive. Besides, the outcome in [8], in [9], in assay [11], in assay [13], in assay [14] and in assay [15] was inactive. Also, the outcome in assay [16] was inactive.

`COc1ccc(-c2cc(C(=O)NCC(c3ccccc3)N(C)C)c3ccccc3n2)cc1OC` (stereo not given): the activation in [1] was 98% (active). Further, the outcome in assay [2], in assay [3], in [4], in assay [5], in assay [6] and in assay [7] was inactive. Further, the result in [8], in assay [9], in assay [10], in assay [11], in [12] and in assay [13] was inactive. In addition, the outcome in assay [14], in assay [15] and in assay [16] was inactive.

As to `CCOc1ccc2ncc(C(=O)c3ccc(OC)cc3)c(N3CCN(CC)CC3)c2c1`, the activation in assay [1] was 196% (active). Also, the result in assay [2], in [3], in [4], in [5], in assay [6] and in assay [7] was inactive. For the same molecule, the result in assay [8], in assay [9], in [10], in [11], in assay [12] and in assay [13] was inactive. Also, the result in [14], in assay [15] and in [16] was inactive.

Consider `O=C(c1c(F)cccc1F)N1CCN(c2ncc(Br)cn2)CC1`, for which the activation in assay [1] was 158% (active); in assay [2], 86% (active); in [10] it was 34% (active); in [12] it was 68.5% (active). The outcome in assay [3], in [4], in assay [5], in assay [6], in [7] and in assay [8] was inactive. The molecule was called inactive in [9], in [11], in [13], in assay [14], in assay [15] and in [16].

As to `CCCC(=O)N1CCc2cc(-c3nc(N)sc3C)ccc21`, the activation in [1] is 62% (active). The result in [2], in [3], in assay [4], in assay [5], in [6] and in assay [7] was inactive. In addition, the outcome in assay [8], in assay [9], in assay [10], in assay [11], in assay [12] and in assay [13] was inactive. The outcome in [14], in assay [15] and in assay [16] was inactive.

For `COc1ccc(C(=O)NC(=S)NNC(=O)c2c(-c3ccccc3)noc2C)cc1`, the activation in [1] was 100% (active); in [10], 28.5% (active); in assay [12], 105% (active); in [15], 28.5% (active). For the same molecule, the result in assay [2], in [3], in assay [4], in [5], in assay [6] and in assay [7] was inactive. The result in [8], in [9], in assay [11], in assay [13], in [14] and in assay [16] was inactive.

Consider `CN(CCOc1ccc(Cl)cc1)CC(O)c1ccccc1` (stereo not given), for which the activation in [1] is 76% (active); in assay [10] it was 52.5% (active); in [12] it was 13.9% (active). In addition, the result in assay [2], in [3], in assay [4], in assay [5], in assay [6] and in assay [7] was inactive. Besides, the outcome in assay [8], in assay [9], in assay [11], in assay [13], in [14] and in [15] was inactive. For the same molecule, the result in assay [16] was inactive.

For `O=S(=O)(c1ccc(Cl)cc1)N1CCN2CCCC2C1` (stereo not given), the activation in [1] is 103% (active); in assay [10], 27% (active); in assay [12], 18.1% (active). The result in assay [2], in [3], in [4], in assay [5], in assay [6] and in [7] was inactive. In addition, the outcome in [8], in assay [9], in assay [11], in assay [13], in [15] and in assay [16] was inactive. Besides, the potentiation in [14] was 25.7% (active).

For `O=C(NC(=S)NNC(=O)[C@H]1C[C@@H]1c1ccccc1)c1cccc(F)c1`, the results for the activation in assay [1], in assay [12] and in assay [15] were 213% (active), 140% (active) and 30.6% (active), respectively. Besides, the outcome in [2], in assay [3], in assay [4], in assay [5], in [6] and in [7] was inactive. Also, the result in assay [8], in assay [9], in assay [10], in assay [11], in [13] and in assay [14] was inactive. In addition, the result in assay [16] was inactive.

As for `Cc1ccn2cc(CCNC(=O)C3CC=CCC3C(=O)O)nc2c1` (stereo not given), the activation was 135% (active) in assay [1] and 59.9% (active) in assay [12]. Also, the outcome in assay [2], in assay [3], in assay [4], in [5], in assay [6] and in assay [7] was inactive. Besides, the outcome in assay [8], in assay [9], in [10], in assay [11], in assay [13] and in assay [14] was inactive. Further, the result in assay [15] and in assay [16] was inactive.

Regarding `COc1ccc(C(CNC(=O)c2cccc(S(=O)(=O)NCc3ccccc3)c2)N(C)C)cc1` (stereo not given), the results for the activation in assay [1], in [2] and in assay [10] were 129% (active), 61% (active) and 38% (active), respectively. Also, the outcome in assay [3], in [4], in assay [5], in assay [6], in assay [7] and in [8] was inactive. Further, the molecule was called inactive in [9], in assay [11], in assay [12], in [13], in assay [14] and in assay [15]. Also, the result in assay [16] was inactive.

For the molecule `OC(CNC1CCCc2ccccc21)COc1ccc2ccccc2c1` (stereo not given), the activation in [1] is 158% (active); in assay [10] it was 55% (active); in [12] it was 30.1% (active). The outcome in assay [2], in assay [3], in assay [4], in [5], in assay [6] and in [7] was inactive. Also, the outcome in assay [8], in assay [9], in assay [11], in assay [13], in [14] and in assay [15] was inactive. Besides, the result in [16] was inactive.

As for `O=C(Cn1c(-c2ccccc2)c[n+]2ccsc12)c1ccc(Br)cc1`, the result in assay [1], in assay [3], in assay [4], in assay [5], in assay [6] and in assay [7] was inactive. The outcome in assay [8], in assay [9], in assay [10], in assay [11], in assay [12] and in assay [13] was inactive. For the same molecule, the result in assay [14], in assay [15] and in assay [16] was inactive. Moreover, the activation in assay [2] was 77% (active).
